Source: PubChem BioAssay (EPA / NIEHS)
Results filed as inconclusive are left out. Active and inactive are the calls of the source. The calls were made as follows, unless noted: active = hit-call score of the fitted dose curve at least 0.9, where 1 is the maximum; inactive = score below 0.9.

Key:
[1] = ATG_PBREM_CIS: Attagene CIS-FACTORIAL HepG2 Assay for human Phenobarbital-responsive Enhancer Module (PBREM) (AID 2282955); conditions: HepG2 PBREM cis-reporter, Attagene multiplexed transcription; actives raise or lower the signal
Method in brief: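 Cells were transfected with cis-element reporter units and treated for 24 h, after which RNA was extracted and reporter transcripts measured by RT-PCR and capillary electrophoresis.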

[2] = ATG_PXRE_CIS: Attagene CIS-FACTORIAL HepG2 Assay for human Pregnane X Receptor Element (PXRE) (AID 2282957); conditions: HepG2 Attagene CIS-FACTORIAL PXRE reporter, mRNA; actives raise or lower the signal
Method in brief: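 Multiplexed cis-reporter assay in transiently transfected human HepG2 cells; 24 h chemical exposure. Reporter transcripts quantified by RT-PCR with fluorescent labeling and capillary electrophoresis.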

[3] = ATG_PPRE_CIS: Attagene CIS-FACTORIAL HepG2 Assay for human Peroxisome Proliferator-activated Response Element (PPRE) (AID 2282958); conditions: HepG2 PPRE cis-element reporter, Attagene transcription factor profiling; actives raise or lower the signal
Method in brief: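 In this cell-based multiplex, a PPRE cis element drives a reporter sequence in transiently transfected HepG2 cells. Following 24 h treatment, labeled cDNA amplicons are sized and quantified by capillary electrophoresis, with DMSO defining baseline.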

[4] = ATG_RORE_CIS: Attagene CIS-FACTORIAL HepG2 Assay for human RAR-related Orphan Receptor Element (RORE) (AID 2282959); conditions: HepG2 Attagene cis-factorial RORE reporter, mRNA; actives raise or lower the signal
Method in brief: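 Endogenous factor activity at a cis response element is read as reporter transcript levels in HepG2 cells, 24 h post-dose. Transcripts are quantified by RT-PCR with capillary electrophoresis, and data fitted in both directions against DMSO.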

[5] = ATG_Sox_CIS: Attagene CIS-FACTORIAL HepG2 Assay for human SRY-box transcription factor (SOX) (AID 2282960); conditions: HepG2 Attagene cis-factorial SOX reporter, mRNA; actives raise or lower the signal
Method in brief: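 Measures mRNA induction of a SOX1-associated reporter in HepG2 after 24 h dosing. Fluorescently labelled RT-PCR fragments are separated by capillary electrophoresis, and gain or loss relative to DMSO control is fitted.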

[6] = target: Transcription factor Sp1 (Homo sapiens) (UniProt P08047); assay: ATG_Sp1_CIS: Attagene CIS-FACTORIAL HepG2 Assay for human Specificity Protein 1 (Sp1) (AID 2282961); conditions: HepG2 Sp1 cis-reporter transcription, actives raise or lower the signal
Method in brief: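 Cells: HepG2, transiently transfected with cis-regulated multiplexed reporters. Exposure: 24 h. Detection: reporter transcripts amplified, fluorescently labeled, restriction-digested and sized by capillary electrophoresis. Analysis: bidirectional fit relative to DMSO.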

[7] = ATG_SREBP_CIS: Attagene CIS-FACTORIAL HepG2 Assay for human Sterol Regulatory Element Binding (SREBP) (AID 2282962); conditions: HepG2 Attagene cis-factorial SREBP reporter, mRNA; actives raise or lower the signal
Method in brief: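 HepG2 cells transiently transfected with multiplexed cis-promoter reporter units sensing endogenous transcription factors; reporter mRNA measured 24 h after dosing by RT-PCR, 6-FAM labeling, HpaI digestion and capillary electrophoresis. Bidirectional fit versus DMSO.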

[8] = target: Signal transducer and activator of transcription 3 (Homo sapiens) (UniProt P40763); assay: ATG_STAT3_CIS: Attagene CIS-FACTORIAL HepG2 Assay for human Signal Transducer and Activator of Transcription 3 (STAT3) (AID 2282963); conditions: HepG2, Attagene cis-factorial STAT3 reporter transcription; actives raise or lower the signal
Method in brief: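 Values derive from bidirectional fits relative to DMSO of reporter mRNA levels, measured by RT-PCR with capillary electrophoresis, in HepG2 cells carrying transiently transfected cis-regulated reporter units and exposed 24 h.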

[9] = ATG_TA_CIS: Attagene CIS-FACTORIAL HepG2 Assay for human TA Basal Promoter (AID 2282964); conditions: HepG2 Attagene CIS-factorial TA basal promoter reporter; actives raise or lower the signal
Method in brief: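 Multiplexed mRNA reporter assay, HepG2, 24 h. Reporter cDNA amplified, 6-FAM primer-extended, HpaI-cut, CE-sized; DMSO = negative control and baseline.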

[10] = ATG_TCF_b_cat_CIS: Attagene CIS-FACTORIAL HepG2 Assay for human T-Cell-Factor with beta-catenin (TCF/b-cat) (AID 2282965); conditions: HepG2 TCF/beta-catenin cis-reporter transcription, actives raise or lower the signal
Method in brief: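 HepG2, transient MRTU transfection, cis-element-driven reporters (endogenous TFs). 24 h compound exposure. Readout: reporter mRNA by RT-PCR + 6-FAM primer extension, HpaI digest, capillary electrophoresis. Gain/loss fit vs DMSO baseline.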

[11] = ATG_TAL_CIS: Attagene CIS-FACTORIAL HepG2 Assay for human TAL Basal Promoter (AID 2282966); conditions: HepG2 Attagene cis-factorial TAL promoter reporter; actives raise or lower the signal;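 also: background control endpoint measuring basal TAL promoter reporter mRNA not a specific factor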
Method in brief: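 Steps: transfect HepG2 with multiple reporter transcription units; dose 24 h; isolate RNA, reverse-transcribe, PCR-amplify, label with 6-FAM, digest with HpaI; resolve by capillary electrophoresis. Bidirectional fitting against DMSO baseline.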

[12] = ATG_TGFb_CIS: Attagene CIS-FACTORIAL HepG2 Assay for human Transforming Growth Factor (TGF) (AID 2282967); conditions: HepG2 Attagene CIS TGFb reporter, mRNA transcription; actives raise or lower the signal
Method in brief: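 Transcript-level reporter readout: HepG2 transfectants, 24 h exposure, RNA to cDNA, reporter-specific PCR, fluorescent primer extension, capillary sizing against ROX standards. Gain- or loss-of-signal relative to DMSO.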

[13] = ATG_VDRE_CIS: Attagene CIS-FACTORIAL HepG2 Assay for human Vitamin D Receptor Element (VDRE) (AID 2282968); conditions: HepG2 VDRE cis-reporter transcription, actives raise or lower the signal
Method in brief: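 Cell-based multiplexed reporter format in human liver HepG2 cells, 24 h post-dose. Fluorescence from capillary electrophoresis of reporter cDNA gives the signal, with DMSO as negative control and baseline.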

[14] = target: Nuclear receptor subfamily 1 group I member 3 (Homo sapiens) (UniProt Q14994); assay: ATG_CAR_TRANS: Attagene TRANS-FACTORIAL HepG2 Assay for human Constitutive Androstane Receptor (CAR) (AID 2282969; active = hit-call score of the fitted dose curve at least 0.9, where 1 is the maximum;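 also: activators raise reporter mRNA above DMSO so AC50 marks induction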); conditions: HepG2 Attagene TRANS-FACTORIAL CAR reporter
Method in brief: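 HepG2 cells transiently transfected with GAL4-UAS reporter units; TRANS format reads activity of exogenous chimeric NR-Gal4 protein. After 24 h dosing, reporter mRNA quantified by RT-PCR, 6-FAM labelling and capillary electrophoresis; gain of signal fitted against DMSO.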

[15] = target: X-box-binding protein 1 (Homo sapiens) (UniProt P17861); assay: ATG_Xbp1_CIS: Attagene CIS-FACTORIAL HepG2 Assay for human X-box Binding Protein 1 (XBP1) (AID 2282972); conditions: HepG2 XBP1 cis-element reporter, Attagene multiplex; actives raise or lower the signal
Method in brief: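 HepG2 cells transiently transfected with multiple cis-element reporter units report endogenous TF activity; 24 h exposure, then reporter mRNA measured by RT-PCR, 6-FAM labelling, HpaI digestion and capillary electrophoresis. Bidirectional fitting versus DMSO.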

[16] = ATG_M_19_TRANS: Attagene TRANS-FACTORIAL HepG2 Assay for M19 Transcription Factor (Internal Marker) (AID 2282974; active = hit-call score of the fitted dose curve at least 0.9, where 1 is the maximum); conditions: HepG2 Attagene TRANS-FACTORIAL M19 internal marker reporter
Method in brief: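 Reporter mRNA induction was measured in transfected HepG2 cells 24 h after dosing. Endpoint fitted upward relative to DMSO and serves as a background control within the multiplexed TRANS panel.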

[17] = target: Paired box protein Pax-6 (Homo sapiens) (UniProt P26367); assay: ATG_Pax6_CIS: Attagene CIS-FACTORIAL HepG2 Assay for human Paired Box 6 (PAX6) (AID 2282956); conditions: HepG2 CIS-FACTORIAL PAX6 reporter transcription, RNA readout; actives raise or lower the signal
Method in brief: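 HepG2 cells transiently transfected with cis-promoter-driven multiplexed reporter units sensing endogenous transcription factor activity; 24 h chemical exposure. Reporter mRNA quantified by RT-PCR, 6-FAM labelling, HpaI digestion and capillary electrophoresis; bidirectional fit versus DMSO baseline.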

[18] = target: Estrogen receptor (Homo sapiens) (UniProt P03372); assay: ATG_ERa_TRANS: Attagene TRANS-FACTORIAL HepG2 Assay for human Estrogen Receptor alpha (ERa) (AID 2282970; active = hit-call score of the fitted dose curve at least 0.9, where 1 is the maximum); conditions: HepG2 Attagene TRANS ERa GAL4 reporter, mRNA
Method in brief: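 Multiplexed cell-based reporter format in HepG2: chimeric ERa-Gal4 protein drives GAL4-UAS reporter transcription. Fluorescent reporter mRNA quantified by capillary electrophoresis 24 hours after dosing; endpoint fitted as signal gain against DMSO.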

[19] = target: Steroid hormone receptor ERR1 (Homo sapiens) (UniProt P11474); assay: ATG_ERRa_TRANS: Attagene TRANS-FACTORIAL HepG2 Assay for human Estrogen-Related Receptor alpha (ERRa) (AID 2282971; active = hit-call score of the fitted dose curve at least 0.9, where 1 is the maximum); conditions: HepG2 Attagene TRANS reporter, ERRa transactivation
Method in brief: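 Signal gain relative to DMSO for an ERRa-Gal4 chimeric receptor, read as reporter mRNA by RT-PCR/capillary electrophoresis. Human HepG2 liver cells, transient multiplex reporter transfection, 24 h chemical exposure.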

[20] = ATG_GAL4_TRANS: Attagene TRANS-FACTORIAL HepG2 Assay for GAL4 (Internal Marker) (AID 2282976; active = hit-call score of the fitted dose curve at least 0.9, where 1 is the maximum); conditions: HepG2 Attagene TRANS GAL4 internal marker reporter
Method in brief: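 Liver HepG2 line bearing multiplexed GAL4-UAS reporter constructs; 24 h chemical treatment. Transcripts were quantified as fluorescent fragments on capillary electrophoresis after RT-PCR and HpaI cut, with activity fitted upward from DMSO.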

Chain of Transcription factor Sp1 (Homo sapiens) (P08047 whole entry, looked up): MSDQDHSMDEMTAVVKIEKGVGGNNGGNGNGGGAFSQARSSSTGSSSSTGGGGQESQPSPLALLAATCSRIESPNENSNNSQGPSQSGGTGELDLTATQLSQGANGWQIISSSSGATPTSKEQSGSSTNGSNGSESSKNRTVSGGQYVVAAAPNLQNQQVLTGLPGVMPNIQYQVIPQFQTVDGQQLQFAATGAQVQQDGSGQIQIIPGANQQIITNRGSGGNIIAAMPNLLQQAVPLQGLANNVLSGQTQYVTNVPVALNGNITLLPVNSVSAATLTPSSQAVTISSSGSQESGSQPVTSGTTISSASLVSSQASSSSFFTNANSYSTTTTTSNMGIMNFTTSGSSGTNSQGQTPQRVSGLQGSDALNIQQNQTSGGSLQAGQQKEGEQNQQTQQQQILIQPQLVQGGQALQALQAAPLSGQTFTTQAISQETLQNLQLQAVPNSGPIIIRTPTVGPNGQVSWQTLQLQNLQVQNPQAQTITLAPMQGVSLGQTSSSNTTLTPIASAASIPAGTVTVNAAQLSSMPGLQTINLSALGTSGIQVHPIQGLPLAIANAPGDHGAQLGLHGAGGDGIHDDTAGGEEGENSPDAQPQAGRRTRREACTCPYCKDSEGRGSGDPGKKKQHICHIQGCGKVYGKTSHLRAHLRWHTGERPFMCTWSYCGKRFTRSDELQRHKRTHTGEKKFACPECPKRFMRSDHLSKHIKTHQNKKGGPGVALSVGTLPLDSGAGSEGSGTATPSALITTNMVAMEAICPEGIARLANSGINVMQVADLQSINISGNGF
Chain of Estrogen receptor (Homo sapiens) (P03372 whole entry, looked up, the tested form may be a part): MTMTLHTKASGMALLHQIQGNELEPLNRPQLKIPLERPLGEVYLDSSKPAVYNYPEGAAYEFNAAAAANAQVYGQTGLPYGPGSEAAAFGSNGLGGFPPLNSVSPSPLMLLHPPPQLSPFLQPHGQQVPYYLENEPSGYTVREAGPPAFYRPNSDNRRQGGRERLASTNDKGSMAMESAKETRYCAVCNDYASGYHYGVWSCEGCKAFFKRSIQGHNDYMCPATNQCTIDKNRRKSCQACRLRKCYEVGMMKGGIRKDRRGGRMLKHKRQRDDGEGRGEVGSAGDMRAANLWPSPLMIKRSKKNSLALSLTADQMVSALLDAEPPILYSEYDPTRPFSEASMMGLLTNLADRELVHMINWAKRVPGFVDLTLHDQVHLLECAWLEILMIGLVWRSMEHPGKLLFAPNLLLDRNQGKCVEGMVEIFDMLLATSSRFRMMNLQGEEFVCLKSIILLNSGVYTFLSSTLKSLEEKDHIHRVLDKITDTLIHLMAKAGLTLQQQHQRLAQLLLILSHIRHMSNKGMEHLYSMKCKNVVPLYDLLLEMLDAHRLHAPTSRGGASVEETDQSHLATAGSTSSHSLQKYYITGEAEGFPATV
Chain of X-box-binding protein 1 (Homo sapiens) (P17861 whole entry, looked up): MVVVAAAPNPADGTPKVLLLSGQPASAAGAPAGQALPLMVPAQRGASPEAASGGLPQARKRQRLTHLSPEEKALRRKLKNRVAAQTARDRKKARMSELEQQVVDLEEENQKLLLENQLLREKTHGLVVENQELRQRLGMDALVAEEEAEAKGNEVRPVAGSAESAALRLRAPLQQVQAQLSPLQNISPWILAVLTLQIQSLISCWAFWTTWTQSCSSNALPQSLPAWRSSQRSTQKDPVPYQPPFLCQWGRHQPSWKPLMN
Chain of Nuclear receptor subfamily 1 group I member 3 (Homo sapiens) (Q14994 whole entry, looked up, the tested form may be a part): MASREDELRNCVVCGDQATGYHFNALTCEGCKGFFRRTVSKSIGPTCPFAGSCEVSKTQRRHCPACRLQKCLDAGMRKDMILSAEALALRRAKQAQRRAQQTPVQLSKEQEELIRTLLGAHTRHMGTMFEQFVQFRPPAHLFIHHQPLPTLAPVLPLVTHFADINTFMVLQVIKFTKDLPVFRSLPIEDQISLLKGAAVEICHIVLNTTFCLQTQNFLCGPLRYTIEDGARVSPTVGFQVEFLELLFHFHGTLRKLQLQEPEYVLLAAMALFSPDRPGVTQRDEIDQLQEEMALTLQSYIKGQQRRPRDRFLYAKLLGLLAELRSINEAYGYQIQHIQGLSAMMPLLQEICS
Chain of Signal transducer and activator of transcription 3 (Homo sapiens) (P40763 whole entry, looked up): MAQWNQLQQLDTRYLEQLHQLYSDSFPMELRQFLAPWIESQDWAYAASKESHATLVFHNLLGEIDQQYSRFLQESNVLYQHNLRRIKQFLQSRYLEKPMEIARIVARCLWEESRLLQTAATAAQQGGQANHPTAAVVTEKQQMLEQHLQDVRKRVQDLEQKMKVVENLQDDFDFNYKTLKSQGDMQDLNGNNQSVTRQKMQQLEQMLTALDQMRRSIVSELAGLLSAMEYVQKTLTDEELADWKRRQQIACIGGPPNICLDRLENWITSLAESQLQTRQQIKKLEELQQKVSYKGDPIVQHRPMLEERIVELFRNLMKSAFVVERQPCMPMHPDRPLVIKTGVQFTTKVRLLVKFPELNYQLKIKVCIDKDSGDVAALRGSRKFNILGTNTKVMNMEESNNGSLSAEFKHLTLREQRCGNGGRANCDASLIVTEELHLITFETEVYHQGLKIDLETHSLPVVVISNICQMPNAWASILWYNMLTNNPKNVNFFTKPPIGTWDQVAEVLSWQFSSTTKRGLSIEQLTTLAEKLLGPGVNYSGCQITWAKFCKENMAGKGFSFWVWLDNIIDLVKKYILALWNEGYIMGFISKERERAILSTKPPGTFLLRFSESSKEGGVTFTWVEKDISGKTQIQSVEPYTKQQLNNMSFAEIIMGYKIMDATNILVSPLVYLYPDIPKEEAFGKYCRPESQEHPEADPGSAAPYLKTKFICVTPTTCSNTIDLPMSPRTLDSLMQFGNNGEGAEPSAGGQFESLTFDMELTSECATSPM
Chain of Steroid hormone receptor ERR1 (Homo sapiens) (P11474 whole entry, looked up, the tested form may be a part): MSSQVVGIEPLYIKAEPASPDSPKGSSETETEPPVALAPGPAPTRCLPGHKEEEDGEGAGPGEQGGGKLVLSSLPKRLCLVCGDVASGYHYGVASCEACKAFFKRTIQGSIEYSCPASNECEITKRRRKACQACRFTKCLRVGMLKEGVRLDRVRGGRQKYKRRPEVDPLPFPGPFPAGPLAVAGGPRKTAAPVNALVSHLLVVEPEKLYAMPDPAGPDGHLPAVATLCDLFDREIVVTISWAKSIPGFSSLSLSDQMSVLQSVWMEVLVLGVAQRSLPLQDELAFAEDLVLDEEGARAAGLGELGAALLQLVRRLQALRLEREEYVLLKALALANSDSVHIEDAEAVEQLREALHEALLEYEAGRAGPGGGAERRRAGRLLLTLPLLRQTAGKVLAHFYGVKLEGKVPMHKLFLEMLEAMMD
Chain of Paired box protein Pax-6 (Homo sapiens) (P26367 whole entry, looked up): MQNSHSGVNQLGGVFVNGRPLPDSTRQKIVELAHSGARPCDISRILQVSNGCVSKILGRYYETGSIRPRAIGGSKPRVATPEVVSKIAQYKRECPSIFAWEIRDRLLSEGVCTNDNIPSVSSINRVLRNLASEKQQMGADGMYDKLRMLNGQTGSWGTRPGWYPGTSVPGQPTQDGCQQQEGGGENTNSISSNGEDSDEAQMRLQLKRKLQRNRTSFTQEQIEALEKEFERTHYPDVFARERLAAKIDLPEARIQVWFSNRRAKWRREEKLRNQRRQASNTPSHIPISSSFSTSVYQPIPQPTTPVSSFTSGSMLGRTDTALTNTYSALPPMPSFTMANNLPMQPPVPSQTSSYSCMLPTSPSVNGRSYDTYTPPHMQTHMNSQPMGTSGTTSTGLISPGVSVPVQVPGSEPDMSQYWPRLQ

CCCCCOC(C)=O
outcome [1]: inactive
outcome [2]: inactive
outcome [3]: inactive
outcome [4]: inactive
outcome [5]: inactive
outcome [6]: inactive
outcome [7]: inactive
outcome [8]: inactive
outcome [9]: inactive
outcome [10]: inactive
outcome [11]: inactive
outcome [12]: inactive
outcome [13]: inactive
outcome [14]: inactive
outcome [15]: inactive
outcome [16]: inactive

Cc1nccn1-c1ccc(Sc2cccc(C3(C(N)=O)CCOCC3)c2)cc1
AC50 [1]: 3.41 µM (active)
outcome [17]: inactive
outcome [2]: inactive
AC50 [4]: 5.29 µM (active)
outcome [5]: inactive
AC50 [6]: 2.31 µM (active)
AC50 [7]: 2.08 µM (active)
outcome [8]: inactive
outcome [9]: inactive
AC50 [10]: 6.41 µM (active)
outcome [12]: inactive
AC50 [13]: 4.16 µM (active)
outcome [14]: inactive
outcome [18]: inactive

CC(C)C(=O)Nc1ccc([N+](=O)[O-])c(C(F)(F)F)c1
outcome [1]: inactive
outcome [17]: inactive
AC50 [2]: 2.87 µM (active)
outcome [4]: inactive
outcome [6]: inactive
outcome [7]: inactive
outcome [8]: inactive
outcome [9]: inactive
outcome [10]: inactive
outcome [12]: inactive
outcome [18]: inactive
outcome [16]: inactive

CC(C)c1nnc2ccc(-c3ocnc3-c3cc(F)ccc3F)cn12
AC50 [1]: 83.4 µM (active)
AC50 [2]: 26.5 µM (active)
outcome [3]: inactive
outcome [4]: inactive
outcome [5]: inactive
AC50 [6]: 125 µM (active)
outcome [7]: inactive
outcome [8]: inactive
outcome [9]: inactive
outcome [10]: inactive
outcome [11]: inactive
outcome [12]: inactive
AC50 [13]: 37.7 µM (active)
outcome [14]: inactive
outcome [18]: inactive
outcome [19]: inactive
outcome [15]: inactive

CNC(C)=O
outcome [1]: inactive
AC50 [2]: 26.1 µM (active)
outcome [3]: inactive
outcome [4]: inactive
outcome [5]: inactive
outcome [6]: inactive
outcome [7]: inactive
outcome [8]: inactive
outcome [9]: inactive
outcome [10]: inactive
outcome [12]: inactive
outcome [13]: inactive
outcome [14]: inactive
outcome [18]: inactive

CCCc1ccccc1
outcome [1]: inactive
outcome [2]: inactive
outcome [3]: inactive
outcome [4]: inactive
outcome [6]: inactive
outcome [7]: inactive
outcome [8]: inactive
outcome [9]: inactive
outcome [10]: inactive
outcome [12]: inactive
outcome [13]: inactive
outcome [15]: inactive
outcome [20]: inactive

C=CCc1cc(S(=O)(=O)c2ccc(O)c(CC=C)c2)ccc1O
outcome [1]: inactive
AC50 [2]: 2.77 µM (active)
AC50 [3]: 8.96 µM (active)
AC50 [4]: 17.4 µM (active)
outcome [5]: inactive
outcome [6]: inactive
AC50 [7]: 9.26 µM (active)
outcome [8]: inactive
AC50 [9]: 33.4 µM (active)
AC50 [10]: 43.7 µM (active)
outcome [11]: inactive
outcome [12]: inactive
AC50 [13]: 9.12 µM (active)
AC50 [18]: 2.06 µM (active)
outcome [15]: inactive
outcome [16]: inactive
outcome [20]: inactive

NNC(=O)c1ccncc1
outcome [1]: inactive
outcome [2]: inactive
outcome [3]: inactive
outcome [4]: inactive
outcome [6]: inactive
outcome [7]: inactive
outcome [8]: inactive
outcome [9]: inactive
outcome [10]: inactive
outcome [12]: inactive
outcome [13]: inactive
outcome [18]: inactive
outcome [19]: inactive
outcome [15]: inactive
outcome [16]: inactive
outcome [20]: inactive

O=S1(=O)CCCO1
outcome [1]: inactive
outcome [2]: inactive
outcome [3]: inactive
outcome [4]: inactive
outcome [6]: inactive
outcome [7]: inactive
outcome [8]: inactive
outcome [9]: inactive
outcome [10]: inactive
outcome [11]: inactive
outcome [12]: inactive
outcome [13]: inactive
outcome [15]: inactive
outcome [20]: inactive
